Compound activity: PubChem, National Center for Advancing Translational Sciences (NCATS)
TRHR agonist: activates the human TRH receptor; TRHR cells, calcium flux fluo-8, FDSS agonist mode; P34981; 360,000 compounds, 0.18% hits; activation, % at 2 µM; AID 493084; note: 0% is about no effect
Target sequence (P34981 whole entry, looked up): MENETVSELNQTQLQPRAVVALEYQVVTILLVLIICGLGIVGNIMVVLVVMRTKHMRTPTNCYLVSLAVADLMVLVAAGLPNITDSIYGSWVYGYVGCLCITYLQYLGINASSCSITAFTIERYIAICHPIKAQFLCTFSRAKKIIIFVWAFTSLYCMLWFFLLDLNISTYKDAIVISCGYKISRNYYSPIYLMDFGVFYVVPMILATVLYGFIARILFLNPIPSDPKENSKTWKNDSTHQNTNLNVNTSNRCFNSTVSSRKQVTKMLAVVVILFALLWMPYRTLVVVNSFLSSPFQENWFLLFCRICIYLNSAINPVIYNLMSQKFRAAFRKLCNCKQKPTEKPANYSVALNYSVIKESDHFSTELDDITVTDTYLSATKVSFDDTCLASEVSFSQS
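Read-out: compound-evoked intracellular calcium rise in TRHR cells, fluo-8 dye, kinetic FDSS fluorescence at 1 s/cycle following a 10-cycle baseline. Cells cultured overnight before dye loading (30 min–1.5 h, RT).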
TRHR enhancer: allosteric enhancers of human TRH receptor; AID 493056; enhancement, % at 2 µM; TRHR cells, fluo-8 calcium fluorescence, EC20 TRH enhancement; 360,000 compounds, 0.66% hits; P34981; in the data active = enhancement above about 30%; note: 0% is about no effect
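Enhancer read-out: after compound pinning and an initial kinetic agonist-mode read, an EC20 of TRH (10 nM final) was injected and fluo-8 calcium signal (Ex 480/Em 530) followed at 1 s/cycle for 100 cycles in TRHR-expressing cells.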
Epigenetic reg: epigenetic control regulation, reporter derepression; murine LDR cells, GFP reporter derepression, 30 h; Potency, µM (top dose mostly 53.9 µM), inactives show at the top dose GFP activation, usual class: activators; 280,000 compounds, 0.2% hits; active = well fitted activation curve with a large enough effect; note: potency is the fitted concentration of half-maximal effect; % of control where 0% means no effect; nearly all actives have a fitted effect of over 60% in size
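Murine LDR cells bearing a silenced CMV-driven GFP reporter were exposed to compound for 30 h at 37 C. After PBS washes, GFP-positive cells (20-120 um objects) counted by laser-scanning microplate cytometry.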
D1 antag: human D1 dopamine receptor antagonism; P21728; HEK293 TREx D1 cells, calcium flux, dopamine EC80; stronger effect = lower value; activity change, negative = inhibition, % at 10 µM; 360,000 compounds, 3.2% hits; in the data active = activity change below about -30%; note: % is set by controls: 0 for no effect and ±100 for the full control effect
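After overnight tetracycline induction at 30 C, force-coupled D1 HEK293 cells took up a no-wash calcium dye at room temperature. Compounds were added and monitored 180 s, and the response to EC80 dopamine was then recorded.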
D1 agonist: agonists of human D1 dopamine receptor | P21728 | HEK293 T-REx D1 cells, calcium flux, agonist mode | activation, % at 2 µM | 360,000 compounds, 1% hits | AID 504660; note: 0% is about no effect
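Tetracycline-induced HEK293 TREx D1 cells, force-coupled to calcium signalling, were dye-loaded with a no-wash calcium kit. Compound was pin-added after a 10 s baseline. Fluorescence was read kinetically at 1 cycle/s for 180 s, with calcium rises flagged as agonism.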
D1 PAM: potentiators of human D1 dopamine receptor | HEK293 TREx D1 cells, calcium flux, dopamine EC20 potentiation | potentiation, % at 10 µM | 360,000 compounds, 0.036% hits | AID 504651; in the data active = potentiation above about 30%; note: 0% is about no effect
Starred values were filed as active, the others as inactive; ? = inconclusive; . = no result given; [ ] = remark or other dose. Compounds with a hit are over-represented: about 4.6% of the library has one in this group of screens. Cut-off read from the data, not from the text of the source, unless noted: active = activation above about 30%; inactive = the rest.

SMILES | TRHR agonist | TRHR enhancer | Epigenetic reg | D1 antag | D1 agonist | D1 PAM
CN(C)c1ccc(/C=C/C(=O)c2cccnc2)cc1 | 95.4* | 6.4 | 5.3% | -0.5 | 175.6* | -8.8
CCOC(=O)NC(=O)/C(C#N)=C/c1ccc(N(C)C)cc1 | 10.5 | 13.4 | 0.9% | -25.8 | 30.8* | -4.8
CCCCCC(=O)Nc1cccc(C2=NOC3(C2)C[C@H](C(N)=O)N(C(=O)CCCCC)C3)c1 (some centres undefined) | -0.1 | 2.4 | 2.9% | 5.0 | 0.2 | 4.2
C=CCSc1nnc(-c2cc3c(-c4ccccc4)nn(C)c3s2)n1C | -0.3 | 2.5 | 0.0% | -45.5* | 2.1 | -1.4
CN(C)c1ccc(CN(Cc2ccco2)C(=O)c2ccc(F)cc2)cc1 | 1.7 | 7.6 | -1.9% | -12.3 | 2.4 | -1.1
O=C1CSC(c2ccc(Cl)cc2Cl)N1c1ccccn1 (centres undefined) | -1.3 | -9.1 | -1.1% | -0.2 | 1.1 | 30.0*
N#Cc1ccc(OC(=O)c2cc(-c3ccc4c(c3)OCCO4)on2)cc1 | -1.2 | 6.3 | 0.0% | -8.2 | 33.4* | 0.5
Cc1nc2ccccc2cc1OCc1ccc(Cl)cc1 | 0.1 | 2.8 | -0.9% | -12.2 | 11.5 | 5.6
O=C(NCc1ccc(Cl)cc1)C(=O)NCC(c1ccc2c(c1)OCO2)N1CCOCC1 (centres undefined) | -0.2 | -1.2 | 2.2% | 6.8 | 0.6 | 1.9
O=C(O)Cn1c(=S)sc2ccccc21 | 1.0 | -4.0 | 2.7% | -8.5 | 3.2 | -0.8
Cc1ccccc1Nc1c(-c2ccccn2)nc2ccccn12 | -0.3 | 11.8 | 1.1% | -2.3 | 2.9 | 0.2
Cc1cccc(NC(=S)NC(=O)CCc2ccccc2)c1C | 0.0 | 16.8 | -1.5% | 20.2 | 11.9 | 4.7
CCCCN(C(=O)CSc1nnc(-c2ccco2)o1)c1c(N)n(Cc2ccccc2)c(=O)[nH]c1=O | -1.0 | -4.2 | -1.3% | -24.2 | 2.4 | 2.1
CCOC(=O)C1CCCN(C(=O)c2ccc3c(c2)NC(=O)C(N2CCOCC2)S3)C1 (centres undefined) | -0.6 | -6.3 | -0.9% | -30.7* | -0.3 | -1.4
CCOc1ccccc1N(CC(=O)N1CCOCC1)S(=O)(=O)c1ccccc1 | 82.9* | 5.3 | 0.0% | -1.1 | 1.8 | -2.7
Cc1ccc(C(=O)NCCOc2cccc(C)c2)cc1 | -1.5 | -2.6 | -0.8%[10.1 µM] | -3.9 | 1.3 | 4.8
CC(=O)Oc1ccc(Cl)cc1/C=C/c1cc(OC(C)=O)c2ccccc2n1 | -1.4 | -0.1 | -1.6% | -63.4* | 1.2 | -13.4
Cc1cccc(NC(=O)c2ccc(NCCc3ccccc3)c([N+](=O)[O-])c2)c1 | -0.2 | -3.3 | 17.8µM* | -0.1 | 3.1 | -2.5
O=C(CN1C(=O)COc2ccc(S(=O)(=O)Nc3ccccc3)cc21)Nc1cccc(Cl)c1 | 0.8 | -20.5 | 3.5% | -2.8 | 3.9 | -1.0
Cn1c(C(=O)NC2CCCCC2)cc2sccc21 | -2.1 | 5.9 | -2.6% | 5.7 | -0.3 | 4.9
O=C(c1ccoc1)N1CCCC(N2CCN(c3cccc(Cl)c3)CC2)C1 (centres undefined) | -0.5 | -8.0 | . | -46.1* | 4.0 | -5.2
Cc1ccc2c(CC(=O)Nc3c(C(=O)c4ccc(C)c(F)c4)oc4ccccc34)coc2c1 | -1.2 | 10.9 | -1.9% | -5.2 | 4.2 | 1.2
CC(C)(C)C(=O)Nc1sc2c(c1C#N)CCCCC2 | 0.5 | 1.9 | 1.0% | 1.0 | 1.8 | -1.6
Cc1ccc(CSc2nc3cccnc3n2Cc2ccc(C(=O)NCCc3cccs3)cc2)cc1 | 3.3 | -3.8 | -1.2% | 7.4 | 13.0 | -3.8
Cc1ccc(-n2nc(C)c3c(C(=O)NCc4ccccc4)cc(C4CC4)nc32)cc1 | 1.4 | 2.0 | -1.3% | 17.9 | 3.8 | -2.5
SMILES | TRHR agonist | TRHR enhancer | Epigenetic reg | D1 antag | D1 agonist | D1 PAM
C/C(=N\NC(=O)C1CC1(c1ccccc1)c1ccccc1)c1cccc([N+](=O)[O-])c1 (centres undefined) | 0.6 | -1.1 | 1.0% | -76.8* | 0.9 | -4.6
Cc1cccc(-c2nc(NCCCN3CCOCC3)c3ccccc3n2)c1 | -0.9 | 9.0 | 7.2% | -7.3 | 50.0* | 3.0
O=C(CSc1nnnn1-c1ccccc1)Nc1ncc(Cc2ccccc2Cl)s1 | -0.4 | 4.5 | 0.0% | -12.6 | 5.8 | -5.2
Cn1c2c(c(=O)n(C)c1=O)C(c1ccccc1C(F)(F)F)CC(=O)N2 (centres undefined) | 0.8 | 20.1 | 2.0% | 4.4 | -0.4 | -2.5
Cc1ccc(N2CCN(C(=O)C3CCN(S(=O)(=O)c4ccc5c(c4)oc(=O)n5C)CC3)CC2C)cc1 (centres undefined) | -1.3 | -3.1 | -1.1% | -44.4* | 12.2 | -3.1
N#Cc1c(NC(=O)CS(=O)(=O)c2ccc(Cl)cc2)sc2c1CCCCC2 | -0.6 | 16.7 | -1.2% | . | 0.3 | -2.3
CC(C)N(Cc1cnn(C)c1)Cc1nc(COc2ccccc2)no1 | -0.1 | -2.0 | 3.3% | 0.1 | -1.2 | 2.9
O=S(=O)(Nc1ccc(O)c(NS(=O)(=O)c2ccccc2)c1)c1ccccc1 | -0.6 | 7.3 | . | 4.0 | 0.5 | -6.0
COc1ccccc1NC(=O)Cn1c(=O)n(-c2cccc(Cl)c2)c(=O)c2c1c1cc(C)ccc1n2C | 0.5 | -3.7 | 10.9% | -4.5 | 48.2* | 2.6
Cc1cc(Br)ccc1NC(=O)C1CCCN(S(=O)(=O)c2cccc3nonc23)C1 (centres undefined) | 0.5 | -5.5 | ? | 9.9 | 2.9 | -1.8
CCN(CC)C(=O)C1CCN(S(=O)(=O)c2ccc3oc4ccccc4c3c2)CC1 | -0.3 | -3.6 | -0.8% | -35.5* | 7.2 | 2.4
CCOc1ccc(N2CC(c3nc4ccccc4n3Cc3cccc(Cl)c3)CC2=O)cc1 (centres undefined) | 0.5 | -0.3 | -1.0% | -33.6* | 2.7 | 1.3
Cc1cc(C)c2c(=O)c3c(oc2c1)C(=O)N(Cc1ccc(F)cc1)C3c1cccc(O)c1 (centres undefined) | -0.1 | -0.6 | -0.3% | -2.3 | -1.7 | 3.5
COC(=O)c1ccc(NC(=O)COC(=O)CCC2CCCC2)cc1 | -0.1 | -3.4 | . | -41.1* | 13.5 | .
Cc1cccc2sc(N(Cc3cccnc3)C(=O)C3COc4ccccc4O3)nc12 (centres undefined) | 0.3 | -5.3 | 6.9% | . | 1.4 | -1.3
COCCn1c(=O)[nH]c2cc(C(=O)NCCN3CCN(c4ccccc4F)CC3)ccc2c1=O | 1.0 | -2.8 | -1.0% | -18.2 | 1.5 | -7.3
Cc1ccc(Cl)cc1-n1ncc2c(N3CCN(Cc4ccccc4)CC3)ncnc21 | -0.8 | -5.1 | 5.9% | -45.2* | -2.3 | -2.2
COC(=O)c1ccc(N2CCN(C(=O)c3ccccc3)CC2)c(NC(C)=O)c1 | -0.3 | -3.3 | 3.4% | -30.6* | 0.6 | 3.1
